# For some assays here: Measured potencies and affinities stand elsewhere.
# Columns and labels:
# Design in all cases: scale not given: direction of the effect not stated beside the values
# [1] = target: Protein translocase subunit SecA (Escherichia coli (strain K12)) (UniProt P10408); test: Assay to Identify E. coli SecA ATPase Inhibitors; assay type: functional; settings: 30 µM
# [2] = target: T1, Ubiquitin-activating enzyme e1, putative (Leishmania donovani (strain BPK282A1)) (UniProt E9BSI1); test: Leishmania donovani Ubiquitin Activating Enzyme (LdE1); assay type: functional; settings: 30 µM
# T1 sequence (whole entry): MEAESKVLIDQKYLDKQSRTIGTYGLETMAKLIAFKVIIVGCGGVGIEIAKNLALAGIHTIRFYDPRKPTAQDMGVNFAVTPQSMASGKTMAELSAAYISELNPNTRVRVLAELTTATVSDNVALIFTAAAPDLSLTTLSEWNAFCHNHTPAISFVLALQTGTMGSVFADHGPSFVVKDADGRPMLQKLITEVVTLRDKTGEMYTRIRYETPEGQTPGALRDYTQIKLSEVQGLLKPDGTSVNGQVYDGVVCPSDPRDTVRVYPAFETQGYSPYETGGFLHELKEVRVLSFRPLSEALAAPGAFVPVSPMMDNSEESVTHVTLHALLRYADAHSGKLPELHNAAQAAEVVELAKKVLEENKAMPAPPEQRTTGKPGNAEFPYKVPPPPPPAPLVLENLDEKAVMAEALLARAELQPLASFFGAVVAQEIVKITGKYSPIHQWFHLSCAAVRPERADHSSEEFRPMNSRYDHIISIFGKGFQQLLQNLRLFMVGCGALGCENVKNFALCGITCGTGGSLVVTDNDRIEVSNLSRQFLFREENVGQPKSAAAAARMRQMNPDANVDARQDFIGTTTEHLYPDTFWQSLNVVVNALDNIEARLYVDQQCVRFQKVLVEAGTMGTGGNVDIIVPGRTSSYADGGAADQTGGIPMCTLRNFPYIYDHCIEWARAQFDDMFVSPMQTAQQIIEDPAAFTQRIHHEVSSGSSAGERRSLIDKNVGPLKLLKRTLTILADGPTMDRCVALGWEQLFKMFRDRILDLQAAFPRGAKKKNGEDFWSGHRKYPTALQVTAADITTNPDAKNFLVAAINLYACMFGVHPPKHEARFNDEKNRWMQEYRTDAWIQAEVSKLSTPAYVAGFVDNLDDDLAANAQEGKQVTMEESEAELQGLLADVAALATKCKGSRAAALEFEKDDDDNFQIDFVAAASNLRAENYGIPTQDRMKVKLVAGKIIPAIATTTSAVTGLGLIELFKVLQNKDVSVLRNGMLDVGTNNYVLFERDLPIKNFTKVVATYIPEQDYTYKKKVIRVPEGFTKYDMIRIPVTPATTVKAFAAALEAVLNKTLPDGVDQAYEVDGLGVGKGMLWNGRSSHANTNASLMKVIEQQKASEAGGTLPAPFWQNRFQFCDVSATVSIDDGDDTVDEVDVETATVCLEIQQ
# [3] = target: AMP-activated protein kinase, AMPK (Homo sapiens) (UniProt P54646+O43741+P54619+Q9UGJ0+Q9Y478+Q13131+Q9UGI9); test: AMP-dependent Kinase enzyme assay. An in vitro enzyme assay that detects ADP turnover that is directly proportional to AMPK activity. This uses naive AMPK that is activated during the assay with MK-8722; assay type: functional; settings: 30 µM
# [4] = target: Sialic acid-binding Ig-like lectin 9 (Homo sapiens) (UniProt Q9Y336); test: Hs-Siglec9 ALPHAscreen SOP 20170721; settings: 10 µM
# [5] = tested on: Trypanosoma cruzi; test: Trypanosoma cruzi phosphomannomutase and mannose-1-phosphate guanylyltransferase assay; assay type: functional; settings: 10 µM
# [6] = target: T2, Arginase-2, mitochondrial (Homo sapiens) (UniProt P78540); test: in vitro enzyme assay to detect the production of urea directly proportional to the activity of Arginase II; assay type: functional; settings: 33.3 µM; note: in the data most compounds retested in dose-response had high values
# T2 sequence (whole entry): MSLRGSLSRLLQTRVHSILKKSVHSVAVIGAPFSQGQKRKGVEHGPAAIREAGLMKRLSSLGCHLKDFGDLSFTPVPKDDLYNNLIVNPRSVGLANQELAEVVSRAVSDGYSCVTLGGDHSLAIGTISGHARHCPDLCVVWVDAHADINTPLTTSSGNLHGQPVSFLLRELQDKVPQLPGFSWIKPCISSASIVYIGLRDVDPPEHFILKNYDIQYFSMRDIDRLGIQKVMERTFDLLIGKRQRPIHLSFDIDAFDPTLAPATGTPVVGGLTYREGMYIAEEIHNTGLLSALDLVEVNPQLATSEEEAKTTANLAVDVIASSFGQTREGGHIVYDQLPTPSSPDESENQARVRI
# [7] = target: T3, Proteasome subunit beta (Trypanosoma cruzi) (UniProt O96673); test: Trypanosoma cruzi proteasome chymotrypsin-like activity (TcProtChymo) assay.; note: in the data most compounds retested in dose-response had high values; assay type: functional; settings: 9.37 µM
# T3 sequence (whole entry): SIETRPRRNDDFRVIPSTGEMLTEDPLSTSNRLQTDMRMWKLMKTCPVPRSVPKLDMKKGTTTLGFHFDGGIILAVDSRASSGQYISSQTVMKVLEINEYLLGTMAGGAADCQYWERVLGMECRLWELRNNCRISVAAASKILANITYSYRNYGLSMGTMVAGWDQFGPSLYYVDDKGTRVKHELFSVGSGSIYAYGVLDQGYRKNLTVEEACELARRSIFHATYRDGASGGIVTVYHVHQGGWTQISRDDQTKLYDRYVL
# [8] = species: Homo sapiens; test: To identify inhibition of the IFN signalling (Jak-Stat) pathway via expression of an eGFP reporter gene under the control of an IFN-stimulated response element (ISRE) containing MxA promoter.; assay type: functional; settings: 30 µM
# [9] = target: T4, Tyrosyl-tRNA synthetase, putative (Trypanosoma cruzi (strain CL Brener)) (UniProt Q4DSP6); test: Trypanosoma cruzi tyrosyl tRNA synthetase (TcYRS) _High Tyrosine SOP; assay type: functional; settings: 30 µM; note: in the data most compounds retested in dose-response had high values
# T4 sequence (whole entry): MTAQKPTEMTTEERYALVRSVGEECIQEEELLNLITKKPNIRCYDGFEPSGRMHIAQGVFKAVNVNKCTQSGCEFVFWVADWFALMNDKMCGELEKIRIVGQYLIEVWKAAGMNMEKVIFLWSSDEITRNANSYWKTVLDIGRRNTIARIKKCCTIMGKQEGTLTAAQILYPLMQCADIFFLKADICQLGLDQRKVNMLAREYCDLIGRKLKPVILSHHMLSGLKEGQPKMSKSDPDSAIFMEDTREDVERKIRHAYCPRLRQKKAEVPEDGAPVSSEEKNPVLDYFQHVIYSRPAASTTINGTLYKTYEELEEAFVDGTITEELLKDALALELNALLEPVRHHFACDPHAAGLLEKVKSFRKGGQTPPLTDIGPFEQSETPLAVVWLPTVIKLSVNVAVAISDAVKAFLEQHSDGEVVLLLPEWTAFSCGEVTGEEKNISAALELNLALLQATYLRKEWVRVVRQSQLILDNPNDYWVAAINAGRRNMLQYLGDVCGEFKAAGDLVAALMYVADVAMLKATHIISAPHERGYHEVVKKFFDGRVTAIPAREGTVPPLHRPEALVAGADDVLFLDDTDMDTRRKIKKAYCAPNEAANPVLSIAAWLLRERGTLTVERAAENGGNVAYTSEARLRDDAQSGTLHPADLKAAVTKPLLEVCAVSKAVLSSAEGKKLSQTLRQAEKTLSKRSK
# [10] = target: T4, Tyrosyl-tRNA synthetase, putative (Trypanosoma cruzi (strain CL Brener)); test: Trypanosoma cruzi tyrosyl tRNA synthetase (TcYRS) SOP; assay type: functional; settings: 30 µM
# [11] = target: Chromo domain-containing protein 1 (Saccharomyces cerevisiae (strain ATCC 204508 / S288c) (Baker's yeast)) (UniProt P32657); test: ScCHD-1 Enzyme Inhibition Assay; assay type: functional; settings: 30 µM; note: in the data most compounds retested in dose-response had high values
# Chain of Chromo domain-containing protein 1 (Saccharomyces cerevisiae (strain ATCC 204508 / S288c) (Baker's yeast)) (P32657 whole entry, the tested form may be a part): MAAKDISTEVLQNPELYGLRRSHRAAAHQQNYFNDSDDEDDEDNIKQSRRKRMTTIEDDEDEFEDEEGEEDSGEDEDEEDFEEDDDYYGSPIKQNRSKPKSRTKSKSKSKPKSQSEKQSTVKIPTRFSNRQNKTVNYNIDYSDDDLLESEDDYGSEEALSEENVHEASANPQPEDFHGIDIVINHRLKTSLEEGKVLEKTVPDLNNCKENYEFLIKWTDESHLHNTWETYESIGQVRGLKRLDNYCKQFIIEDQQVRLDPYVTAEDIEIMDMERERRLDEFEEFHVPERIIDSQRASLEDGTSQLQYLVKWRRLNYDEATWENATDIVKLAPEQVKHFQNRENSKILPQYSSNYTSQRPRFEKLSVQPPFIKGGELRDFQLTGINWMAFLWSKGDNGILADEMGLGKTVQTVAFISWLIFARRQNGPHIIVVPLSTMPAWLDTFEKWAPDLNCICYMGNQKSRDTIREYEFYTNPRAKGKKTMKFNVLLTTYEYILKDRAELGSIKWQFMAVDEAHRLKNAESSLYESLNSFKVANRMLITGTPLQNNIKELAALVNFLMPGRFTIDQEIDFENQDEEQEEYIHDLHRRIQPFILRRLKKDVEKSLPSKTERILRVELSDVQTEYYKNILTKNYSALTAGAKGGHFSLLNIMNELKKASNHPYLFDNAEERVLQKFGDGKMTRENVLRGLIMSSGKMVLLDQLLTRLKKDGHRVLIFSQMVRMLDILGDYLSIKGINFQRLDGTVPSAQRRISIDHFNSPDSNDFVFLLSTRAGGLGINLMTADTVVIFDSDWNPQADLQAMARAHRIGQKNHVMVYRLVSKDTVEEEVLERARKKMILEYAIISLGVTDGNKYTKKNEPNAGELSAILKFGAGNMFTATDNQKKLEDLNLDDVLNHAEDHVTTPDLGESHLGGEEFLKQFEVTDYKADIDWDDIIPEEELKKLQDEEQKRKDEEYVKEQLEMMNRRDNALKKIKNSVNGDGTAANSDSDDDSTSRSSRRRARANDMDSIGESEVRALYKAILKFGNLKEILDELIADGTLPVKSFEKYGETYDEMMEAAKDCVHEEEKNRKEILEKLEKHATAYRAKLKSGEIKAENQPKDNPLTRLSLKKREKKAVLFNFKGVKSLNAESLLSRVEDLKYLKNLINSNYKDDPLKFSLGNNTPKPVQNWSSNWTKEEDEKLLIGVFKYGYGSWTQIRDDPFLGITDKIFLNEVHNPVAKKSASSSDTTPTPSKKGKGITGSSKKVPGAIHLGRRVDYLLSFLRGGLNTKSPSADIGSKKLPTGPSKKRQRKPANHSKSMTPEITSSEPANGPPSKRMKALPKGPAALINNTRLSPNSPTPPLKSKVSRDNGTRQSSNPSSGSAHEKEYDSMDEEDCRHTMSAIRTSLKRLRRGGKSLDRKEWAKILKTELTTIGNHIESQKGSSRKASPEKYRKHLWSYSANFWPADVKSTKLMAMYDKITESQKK
# Chain of Protein translocase subunit SecA (Escherichia coli (strain K12)) (P10408 whole entry): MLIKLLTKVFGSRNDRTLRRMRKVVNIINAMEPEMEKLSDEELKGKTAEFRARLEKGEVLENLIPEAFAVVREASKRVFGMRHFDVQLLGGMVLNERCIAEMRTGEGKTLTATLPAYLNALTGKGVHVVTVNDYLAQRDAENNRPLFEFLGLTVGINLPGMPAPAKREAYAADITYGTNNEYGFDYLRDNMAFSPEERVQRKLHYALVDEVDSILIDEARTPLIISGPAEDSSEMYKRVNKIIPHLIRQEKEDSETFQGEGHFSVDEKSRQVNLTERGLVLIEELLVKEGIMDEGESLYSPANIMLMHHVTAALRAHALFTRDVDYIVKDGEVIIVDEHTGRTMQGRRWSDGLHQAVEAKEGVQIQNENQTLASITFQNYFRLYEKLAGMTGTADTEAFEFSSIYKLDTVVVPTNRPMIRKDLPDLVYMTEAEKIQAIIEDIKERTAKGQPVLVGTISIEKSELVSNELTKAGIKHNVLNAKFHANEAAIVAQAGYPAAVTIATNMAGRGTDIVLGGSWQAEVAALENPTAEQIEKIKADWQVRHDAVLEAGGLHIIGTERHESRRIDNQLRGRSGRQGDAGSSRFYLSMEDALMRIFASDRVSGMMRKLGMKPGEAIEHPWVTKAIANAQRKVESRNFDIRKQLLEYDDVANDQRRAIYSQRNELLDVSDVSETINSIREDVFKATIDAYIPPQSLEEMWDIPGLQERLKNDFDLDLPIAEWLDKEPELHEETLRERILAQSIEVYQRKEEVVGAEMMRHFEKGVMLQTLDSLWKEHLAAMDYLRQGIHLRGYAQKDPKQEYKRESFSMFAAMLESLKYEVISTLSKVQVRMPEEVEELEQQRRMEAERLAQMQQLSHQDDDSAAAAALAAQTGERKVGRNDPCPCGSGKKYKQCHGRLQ
# Chain of Sialic acid-binding Ig-like lectin 9 (Homo sapiens) (Q9Y336 whole entry): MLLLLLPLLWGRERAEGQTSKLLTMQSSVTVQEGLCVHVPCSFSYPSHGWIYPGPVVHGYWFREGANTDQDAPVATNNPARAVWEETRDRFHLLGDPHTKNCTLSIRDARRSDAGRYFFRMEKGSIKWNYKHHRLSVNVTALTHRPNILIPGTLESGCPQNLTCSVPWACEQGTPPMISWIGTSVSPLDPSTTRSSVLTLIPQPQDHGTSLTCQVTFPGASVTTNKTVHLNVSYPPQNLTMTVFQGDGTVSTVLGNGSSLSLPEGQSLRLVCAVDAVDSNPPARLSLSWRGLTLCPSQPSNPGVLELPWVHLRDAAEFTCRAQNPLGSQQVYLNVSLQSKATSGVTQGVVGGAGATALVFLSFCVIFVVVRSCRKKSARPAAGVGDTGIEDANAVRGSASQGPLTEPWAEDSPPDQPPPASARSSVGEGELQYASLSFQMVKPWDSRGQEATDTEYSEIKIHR
Compound,Percent Effect [1],Percent Effect [2],Percent Effect [3],Percent Effect [4],Percent Effect [5],Percent Effect [6],Percent Effect [7],Percent Effect [8],Percent Effect [9],Percent Effect [10],Percent Effect [11]
CCc1ccc(CN2CCC3(CC2)CC(N2CCN(C)CC2)CO3)cc1 (configuration not stated),-9.52%,0%,7.52%,5.26%,-0.293%,-2.23%,11.6%,-0.446%,4.32%,5.13%,14%
O=C(C1=CCCC1)N1CCC[C@]2(C[C@@H](OCc3ccncc3)CO2)C1,1.57%,10.7%,4.23%,8.61%,-1.93%,-19.2%,7.69%,-6.85%,5.21%,22.5%,-9.61%
Cc1nc(CCC(=O)NC2CCC2)cc(C2CCNCC2)n1,-4.77%,26.7%,-4.67%,-2.25%,6.1%,-4.43%,4.67%,3.41%,4.25%,19.2%,-7.72%
Cc1nc(CN2CCCC2c2ccsc2)nc2ccccc12 (configuration not stated),-1.18%,-16.5%,3.32%,2.94%,4%,7.1%,13.6%,23.7%,9.38%,27.9%,4.99%
CC1CN(C)c2ccccc2CN1C(=O)c1ccc[nH]1 (configuration not stated),-4.68%,5.48%,-8.65%,-2.78%,-0.196%,0.455%,12.9%,20.4%,5.38%,10%,-4.57%
Cc1cccc(C(=O)NCc2ccc(N3CCCCC3)nc2)n1,-0.795%,13.9%,3.85%,4.23%,-2.97%,-1.5%,11.8%,24.3%,8.33%,15.2%,-1.41%
Cc1ccc(C(=O)NC(CN2CCCC2=O)c2ccccc2)c(=O)[nH]1 (configuration not stated),-4.18%,21.9%,-6.93%,17.4%,5.88%,29.6%,9.23%,2.33%,5.38%,15%,-5.93%
Fc1ccccc1-c1noc2c1CN(CC1CC1)CC2,-0.719%,13.7%,1.26%,4.91%,5.68%,1.36%,17%,11.6%,7.53%,20%,-0.386%
CCC(=O)N1CCC(c2nc3ccc(NC(C)C)cn3n2)CC1,-5.82%,-5.41%,-88.4%,0.275%,-1.56%,-0.833%,1.44%,-2.11%,1.98%,1.22%,-4.18%
Cc1cnn(C2CCCN(C(=O)c3cnc4ccccc4n3)C2)c1 (configuration not stated),-3.93%,5.41%,-4.84%,2.3%,1.04%,-1.6%,1.62%,13%,4.43%,13.6%,-3.95%
CCn1ccnc1CN1CCCN(C(=O)Cn2nc(C)cc2C)CC1,-2.55%,0%,9.91%,-9.39%,1.08%,-0.21%,3.31%,-12.9%,-1.91%,0%,-14.3%
COc1ccc(F)cc1C(C)NC(=O)c1nnc(C)s1 (configuration not stated),-4.77%,-2.7%,0.954%,-9.5%,-2.05%,0.248%,-4.89%,-14.3%,-3.23%,-1.24%,3.82%
CCS(=O)(=O)c1ccccc1N1CCC(NC(C)=O)CC1,-2.22%,21.6%,-1.79%,2.67%,-5.11%,-4.25%,-19.4%,11.3%,6.93%,13.4%,0.794%
COc1ccc(OC)c(CCNC(=O)NC(C)Cn2ccnc2)c1 (configuration not stated),-2.99%,10.5%,-9.22%,-3.09%,-9.77%,-6.13%,5.35%,34.6%,-1.47%,4.88%,-5.83%
CC(C)Oc1cccc(C(=O)C2CCCN(C(=O)c3ncn[nH]3)C2)c1 (configuration not stated),-0.804%,-2.7%,-3.49%,0.785%,7.92%,-1.91%,21.6%,3.35%,6.88%,12.2%,-3.93%
OC1CCCN(Cc2c(-c3ccco3)[nH]c3ncccc23)C1 (configuration not stated),-4.22%,25.7%,-13.3%,19%,2.17%,-1.16%,11.1%,20.3%,6.45%,19.5%,-18.1%
COC(=O)CCc1c(C)nc2cc(O)nn2c1C,-4.39%,20.8%,-48.9%,6.03%,1.31%,-3.92%,9.46%,6.61%,9.71%,21.9%,-9.77%
COc1ccc(NC(=O)CCc2c(C)nc3cc(O)nn3c2C)cn1,-3.54%,0%,-317%,9.4%,6.18%,0.356%,8.62%,25.5%,7.77%,21.9%,-8.7%
CC(O)CN(CC(=O)NC(=O)NC1CC1)c1ccccc1 (configuration not stated),-7.41%,15.6%,-2.19%,-7.69%,-2.64%,-3.16%,3.64%,6.08%,5.71%,2.35%,-17.8%
COc1ccc(NC(=O)c2ccc[nH]2)c(N2CCN(C(C)=O)CC2)n1,-1.32%,10.8%,-4.59%,-2.38%,0.781%,37.1%,7.18%,-7.2%,6.93%,13.4%,-6.01%
Cc1ccc2c(n1)N(C)CCN(C(=O)C1CC1)C2,1.38%,8%,0.651%,2.31%,-8.69%,-54.3%,7.69%,12.1%,2.08%,17.5%,-6.8%
COC(=O)c1cccc(NC(=O)CN2CCN(S(C)(=O)=O)CC2)c1,-1.95%,16.2%,0.0395%,18.7%,2.64%,25.6%,15.4%,0.655%,4.3%,16.1%,-4.76%
